The experiment can be described thus: signal quenchers or enhancers, Cy5-oligo/SSB – biochemical, E. coli SSB, selected ChemBridge compounds, artefact control for HCV NS3 helicase inhibitor project (AID 720487).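 Further: ratio of compound well signal to mean negative control signal so 1 means no effect.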 Conditions: Cy5-dT15/E. coli SSB fluorescence interference; at 100 µM; actives lie on both sides.

These results are taken from PubChem BioAssay AID720487 (Milwaukee Institute for Drug Discovery, 2013).

Molecules are shown by their SMILES. Some of the results follow. Values without a mark were called inactive.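 How the source made its calls: active means fluorescence interference ratio at or above 1.2, signal boosting, or at or below 0.8, signal quenching; inactive means ratio between 0.8 and 1.2.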

Take `CCOc1cc(C=C2C(=O)NC(=O)NC2=O)cc(Br)c1OCCOc1ccccc1C`: the fluorescence interference ratio was 0.894.
